# Results published in PubChem BioAssay (Tox21).
# Where “and” joins values, the source holds several entries; their conditions need not be identical. Equal entries are not always repeated. Inconclusive results are not listed. Values without a mark were called inactive. Calls of active or inactive are those of the source. The call rests on the fitted dose curve; in most records, active means well fitted cell-killing curve with a large enough effect in the repeat runs; inconclusive means weak or mixed curves, or effect the other way; inactive means flat fitted curve, though single readings scatter.
# Assay: Nuclear factor erythroid 2-related factor 2/antioxidant responsive element (Nrf2/ARE) small molecule agonists: qHTS cell viability counter screen in human keratinocytes (AID 1919968); further: nearly all actives have a fitted effect of over 55% in size
# Details: KeratinoSens HaCaT ARE cells viability, CellTiter-Fluor, 24 h; series mostly up to 92.4 µM; activity change, negative = cytotoxicity: at the top concentration
# Summary of the method: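 Parallel cytotoxicity read: KeratinoSens HaCaT cells, compound treatment 23 h, viability by CellTiter-Fluor fluorescence 1 h post-reagent.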
# On the % scale 0 is the no-effect control and ±100 the full control effect; potency means the concentration at half of the fitted maximal effect.
SMILES,"activity change, negative = cytotoxicity",Potency
Nc1ncc([N+](=O)[O-])s1,-0.548%,
Oc1ccccc1-c1ccccc1,,inactive
ClCc1ccccc1,0.798%,
CCCCC(C#N)(Cn1cncn1)c1ccc(Cl)cc1 (stereo unspecified),,inactive
Cc1ccccc1N,,inactive
CCCC1CCCCN1 (stereo unspecified),-0.528% [at 42.5 µM],
ClC(Cl)(Cl)c1ccccc1,,inactive
CCCCCCCCCCCCBr,-7.65%,
c1ccc2c(c1)Oc1ccccc1O2,,inactive
Cc1ccc(N)cc1,,inactive
O=C(CCl)CCl,,50.3 µM (active) and 54.5 µM (active)
Nc1ccc(Cl)cc1,,inactive
O=S(=O)(O)C(F)(F)C(F)(F)C(F)(F)C(F)(F)C(F)(F)C(F)(F)F,-14.1%,
CC(Cl)C(=O)O (stereo unspecified),0.406%,
c1ccc2c(c1)oc1ccccc12,,inactive
CC[C@H](N)c1ccccc1,-2.16%,

SMILES,"activity change, negative = cytotoxicity",Potency
C=CC(=O)OCCO,,inactive
C=C(C)[C@@H]1CC=C(C=O)CC1,-0.433%,
CN(CCO)CCO,1.14%,
COc1ccc(N)cc1,,inactive
CCCCCCCCCCOC(=O)c1ccccc1C(=O)OCCCCCCCCCC,6.08%,
COS(=O)(=O)c1ccc(C)cc1,1.93%,
CC1(C)CC(=O)CC(C)(C)N1[O],1.71%,
CCN(CCO)CCO,6.26%,
O=C(O)c1ccc(=O)[nH]c1,-5.52% [at 42.5 µM],
Nc1ccccc1Cl,-3.73%,
O=C1C(Cl)=C(Cl)C(=O)c2ccccc21,,24.4 µM (active) and 48.6 µM (active)
CCCCCCOC(=O)c1ccccc1C(=O)OCCCCCC,9.82%,
CCCCOCCOC(C)=O,,inactive
C1CCC2CCCCC2C1 (stereo unspecified),1.17%,
Cc1cc(-c2ccc(N)c(C)c2)ccc1N,,inactive
